Experimental data from PubChem BioAssay (NCATS).
Inconclusive results are not listed. The source made the active and inactive calls. Calls come from the whole dose curve; as a rule, active = well fitted curve in the direction sought with a large enough effect; inconclusive = small, poorly fitted or top-dose-only effect, or another doubt; inactive = no such curve, though single readings can be large; an effect the other way counts as inactive or inconclusive.

What was measured:
[1] = Quantitative High-Throughput drug screen in 47 multiple myeloma cell lines against the NCATS MIPE library collection: KMS20_JCRB cell viability assay (AID 1918973); note: nearly all actives have a fitted effect of over 45% in size
Summary of the method: (§1)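 Approved and investigational drugs from MIPE 4.0 were added by pin tool to 500 cells per well. After 48 hours at 37C, ATP-based CellTiter-Glo luminescence indicated remaining viability.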

[2] = Quantitative High-Throughput drug screen in 47 multiple myeloma cell lines against the NCATS MIPE library collection: KMS26_JCRB cell viability assay (AID 1918975); note: nearly all actives have a fitted effect of over 45% in size
Summary of the method: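 Luminescent ATP measurement with CellTiter-Glo gives viability, scaled between DMSO-only wells (100%) and media-only wells (0%). Cells, 500 per well, faced library compounds for 48 hours at 37C.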

[3] = Quantitative High-Throughput drug screen in 47 multiple myeloma cell lines against the NCATS MIPE library collection: MMM1_PLB cell viability assay (AID 1918976); note: nearly all actives have a fitted effect of over 35% in size
Summary of the method: (§2)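 500 cells/well; MIPE 4.0 drugs pin-transferred; 48 h, 37C, 5% CO2. CellTiter-Glo, 5 min RT, luminescence. Controls: DMSO 100%, media 0%.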

[4] = Quantitative High-Throughput drug screen in 47 multiple myeloma cell lines against the NCATS MIPE library collection: NCIH929_DSMZ cell viability assay (AID 1918978); note: nearly all actives have a fitted effect of over 35% in size
Summary of the method: as §2

[5] = Quantitative High-Throughput drug screen in 47 multiple myeloma cell lines against the NCATS MIPE library collection: OCIMY1_PLB cell viability assay (AID 1918979); note: nearly all actives have a fitted effect of over 35% in size
Summary of the method: as §2

[6] = Quantitative High-Throughput drug screen in 47 multiple myeloma cell lines against the NCATS MIPE library collection: MM1R_ATCC cell viability assay (AID 1918981); note: nearly all actives have a fitted effect of over 35% in size
Summary of the method: as §2

[7] = Quantitative High-Throughput drug screen in 47 multiple myeloma cell lines against the NCATS MIPE library collection: LP1_DSMZ cell viability assay (AID 1918982); note: nearly all actives have a fitted effect of over 35% in size
Summary of the method: as §2

[8] = Quantitative High-Throughput drug screen in 47 multiple myeloma cell lines against the NCATS MIPE library collection: KMS28PE_JCRB cell viability assay (AID 1918983); note: nearly all actives have a fitted effect of over 35% in size
Summary of the method: as §2

[9] = Quantitative High-Throughput drug screen in 47 multiple myeloma cell lines against the NCATS MIPE library collection: L363_DSMZ cell viability assay (AID 1918984); note: nearly all actives have a fitted effect of over 40% in size
Summary of the method: as §2

[10] = Quantitative High-Throughput drug screen in 47 multiple myeloma cell lines against the NCATS MIPE library collection: KMS34_JCRB cell viability assay (AID 1918985); note: nearly all actives have a fitted effect of over 40% in size
Summary of the method: as §2

[11] = Quantitative High-Throughput drug screen in 47 multiple myeloma cell lines against the NCATS MIPE library collection: OCIMY7_PLB cell viability assay (AID 1918987); note: nearly all actives have a fitted effect of over 65% in size
Summary of the method: as §2

[12] = Quantitative High-Throughput drug screen in 47 multiple myeloma cell lines against the NCATS MIPE library collection: OCIMY5_PLB cell viability assay (AID 1918988); note: nearly all actives have a fitted effect of over 65% in size
Summary of the method: as §2

[13] = Quantitative High-Throughput drug screen in 47 multiple myeloma cell lines against the NCATS MIPE library collection: OPM1_PLB cell viability assay (AID 1918989); note: nearly all actives have a fitted effect of over 40% in size
Summary of the method: as §2

[14] = Quantitative High-Throughput drug screen in 47 multiple myeloma cell lines against the NCATS MIPE library collection: SKMM1_PLB cell viability assay (AID 1919863); details: SKMM1 myeloma viability, CellTiter-Glo ATP, 48 h; viability: active compounds read low; note: nearly all actives have a fitted effect of over 35% in size
Summary of the method: as §2

[15] = Quantitative High-Throughput drug screen in 47 multiple myeloma cell lines against the NCATS MIPE library collection: U266_ATCC cell viability assay (AID 1919864); note: nearly all actives have a fitted effect of over 35% in size
Summary of the method: as §2

[16] = Quantitative High-Throughput drug screen in 47 multiple myeloma cell lines against the NCATS MIPE library collection: XG6_PLB cell viability assay (AID 1919865); note: nearly all actives have a fitted effect of over 40% in size
Summary of the method: as §2

[17] = Quantitative High-Throughput drug screen in 47 multiple myeloma cell lines against the NCATS MIPE library collection: XG1_PLB cell viability assay (AID 1919866); note: nearly all actives have a fitted effect of over 35% in size
Summary of the method: as §2

[18] = Quantitative High-Throughput drug screen in 47 multiple myeloma cell lines against the NCATS MIPE library collection: MM1S_ATCC cell viability assay (AID 1918980); note: nearly all actives have a fitted effect of over 45% in size
Summary of the method: as §2

[19] = Quantitative High-Throughput drug screen in 47 multiple myeloma cell lines against the NCATS MIPE library collection: MOLP8_DSMZ cell viability assay (AID 1918977); note: nearly all actives have a fitted effect of over 45% in size
Summary of the method: as §2

[20] = Quantitative High-Throughput drug screen in 47 multiple myeloma cell lines against the NCATS MIPE library collection: KMS21BM_JCRB cell viability assay (AID 1918974); details: ATP luminescence, 48 h; viability: at 45.8 µM (top of the series) unless noted
Summary of the method: as §1
Potency is the fitted concentration of half-maximal effect.

COCCOc1ccc2c(c1)ncn2-c1ccc2cccc(N3CCC(N)CC3)c2n1
active: Potency [1] 0.0743 µM | Potency [2] 13.2 µM | Potency [3] 23.5 µM | Potency [4] 1.66 µM | Potency [5] 2.64 µM | Potency [6] 1.66 µM | Potency [7] 2.09 µM | Potency [8] 13.2 µM | Potency [9] 0.187 µM | Potency [10] 0.372 µM | Potency [11] 0.469 µM | Potency [12] 0.235 µM | Potency [13] 0.0935 µM | Potency [14] 23.5 µM | Potency [15] 8.33 µM | Potency [16] 0.372 µM | Potency [17] 0.132 µM

COc1cc2c(Oc3ccc4[nH]c(C)cc4c3F)ncnc2cc1OCCCN1CCCC1
active: Potency [1] 2.96 µM | Potency [2] 29.6 µM | Potency [3] 23.5 µM | Potency [4] 7.43 µM | Potency [5] 26.4 µM | Potency [18] 18.7 µM | Potency [6] 26.4 µM | Potency [8] 20.9 µM | Potency [11] 6.62 µM | Potency [12] 23.5 µM | Potency [13] 5.9 µM | Potency [14] 20.9 µM | Potency [15] 26.4 µM | Potency [16] 2.35 µM | Potency [17] 3.32 µM

Clc1cccc(-c2nnnn2Cc2cccnc2)c1Cl
active: Potency [11] 3.72 µM | Potency [16] 16.6 µM | Potency [17] 18.7 µM
inactive: Potency [1] | Potency [2] | Potency [19] | Potency [5] | Potency [6] | Potency [7] | Potency [8] | Potency [10] | Potency [12] | Potency [13]

CN1c2cc(O)c(N=NC(N)=O)cc2CC1S(=O)(=O)O (centres undefined)
inactive: Potency [1] | Potency [2] | Potency [19] | Potency [4] | Potency [7] | Potency [8] | Potency [9] | Potency [10] | Potency [12] | Potency [13] | viability [14] 97.7%

Nc1nc(Nc2ccc(S(N)(=O)=O)cc2)nn1C(=O)c1c(F)cccc1F
active: Potency [1] 4.18 µM | Potency [2] 7.43 µM | Potency [3] 10.5 µM | Potency [4] 4.18 µM | Potency [5] 13.2 µM | Potency [18] 7.43 µM | Potency [6] 6.62 µM | Potency [7] 8.33 µM | Potency [8] 8.33 µM | Potency [9] 2.96 µM | Potency [10] 8.33 µM | Potency [11] 3.32 µM | Potency [12] 7.43 µM | Potency [13] 7.43 µM | Potency [14] 10.5 µM | Potency [15] 7.43 µM | Potency [16] 2.35 µM | Potency [17] 2.35 µM

CN(C)c1nc(Cc2ccc(NC(=O)c3ccc4ccccc4c3)cc2)nc(Cl)c1CC(=O)O
active: Potency [18] 2.96 µM | Potency [12] 1.66 µM
inactive: Potency [1] | Potency [2] | Potency [19] | Potency [4] | Potency [6] | Potency [7] | Potency [8] | Potency [13] | Potency [15] | Potency [16] | Potency [17]

NC1(Cc2ccc(Cl)cc2)CCN(c2ncnc3[nH]ccc23)CC1
active: Potency [1] 3.32 µM | Potency [2] 6.62 µM | Potency [3] 0.526 µM | Potency [19] 8.33 µM | Potency [18] 1.87 µM | Potency [8] 5.26 µM | Potency [9] 1.87 µM | Potency [10] 7.43 µM | Potency [11] 5.9 µM | Potency [12] 9.35 µM | Potency [13] 1.48 µM | Potency [14] 18.7 µM | Potency [15] 20.9 µM | Potency [16] 13.2 µM | Potency [17] 3.72 µM

C1=CCOCc2cc(ccc2OCCN2CCCC2)Nc2nccc(n2)-c2cccc(c2)OCC1
active: Potency [1] 2.35 µM | Potency [2] 4.18 µM | Potency [3] 3.32 µM | Potency [19] 2.09 µM | Potency [5] 5.9 µM | Potency [18] 2.64 µM | Potency [6] 2.64 µM | Potency [7] 2.64 µM | Potency [9] 0.743 µM | Potency [10] 2.35 µM | Potency [11] 1.18 µM | Potency [12] 2.35 µM | Potency [13] 3.32 µM | Potency [14] 9.35 µM | Potency [15] 5.26 µM | Potency [16] 1.87 µM | Potency [17] 2.64 µM

C=C1C(=CC=C2CCC[C@]3(C)[C@@H]([C@H](C)C=C[C@H](C)C(C)C)CC[C@@H]23)C[C@@H](O)C[C@@H]1O
active: Potency [20] 0.0526 µM | Potency [2] 2.35 µM | Potency [3] 5.9 µM | Potency [19] 7.43 µM | Potency [4] 0.935 µM | Potency [5] 18.7 µM | Potency [18] 0.0833 µM | Potency [6] 1.66 µM | Potency [8] 13.2 µM | Potency [9] 0.264 µM | Potency [10] 3.32 µM | Potency [11] 11.8 µM | Potency [12] 0.526 µM | Potency [13] 1.66 µM | Potency [14] 14.8 µM | Potency [15] 1.05 µM | Potency [16] 1.87 µM | Potency [17] 1.32 µM

CCCCN1CCC(CNC(=O)c2c3n(c4ccccc24)CCCO3)CC1
active: Potency [1] 13.2 µM | Potency [3] 5.26 µM | Potency [4] 4.69 µM | Potency [18] 3.72 µM | Potency [8] 23.5 µM | Potency [11] 3.72 µM | Potency [12] 3.32 µM | Potency [13] 23.5 µM | Potency [14] 16.6 µM | Potency [15] 4.69 µM | Potency [16] 0.833 µM | Potency [17] 0.743 µM
